PubChem BioAssay (EPA / NIEHS)
Results filed as inconclusive are left out. Calls of active or inactive are those of the source. Rule for the calls, unless noted: active = hit-call score of the fitted dose curve at least 0.9, where 1 is the maximum; inactive = score below 0.9.

Columns and labels:
[1] = ACEA_ER_80hr: ACEA Biosciences xCELLigence Real-Time Cell Analysis on Estrogen Receptor Agonism for Proliferation (AID 2282667; active = hit-call score of the fitted dose curve at least 0.9, where 1 is the maximum); details: T47D proliferation, impedance (xCELLigence), 80 h
In short: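 Real-time impedance growth kinetics of human T-47D breast cells read 80 h after dosing, gain-of-signal fitted relative to DMSO. Compounds: 1:4 serial series, top final concentration 100 uM, n = 2.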

[2] = APR_HepG2_CellCycleArrest_24hr: Apredica 24-hour HepG2 Assay for Cell Cycle Arrest (AID 2282905); details: imaging, actives raise or lower the signal;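 note: cell cycle arrest scored as ratio of 2N to 4N nuclear DNA content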
In short: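 Compounds (0.39 to 200 uM, final DMSO 0.5% v/v) are applied to HepG2 cells for 24 hours; cells are then fixed, permeabilized and nuclei labeled with Hoechst 33342. Automated imaging measures DNA content, and activity is fitted in both directions against DMSO.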

[3] = APR_HepG2_NuclearSize_24hr: Apredica 24-hour HepG2 Assay for Nuclear Size (AID 2282907); details: high-content imaging, actives raise or lower the signal
In short: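 Nuclear size is measured by fluorescence high-content imaging of Hoechst-labelled HepG2 nuclei after 24 hr of treatment (0.39–200 uM, 0.5% DMSO). Cells are fixed in 3.7% formaldehyde before staining, and DMSO serves as the baseline for bidirectional curve fitting.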

[4] = APR_HepG2_CellLoss_24hr: Apredica 24-hour HepG2 Assay for Cell Loss (AID 2282908); details: high-content imaging;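 for AC50: fit in both directions so a hit may be cell loss or gain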
In short: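 Nuclear count serves as the viability measure: treated cells are fixed, permeabilized and labelled with Hoechst 33342, and six images per well are analysed to identify valid nuclei. Doses span 0.39–200 uM, and activity in either direction is scored against DMSO.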

[5] = APR_HepG2_MicrotubuleCSK_24hr: Apredica 24-hour HepG2 Assay for Microtubule CSK Stabilty (AID 2282909); details: HepG2 microtubule cytoskeleton imaging, actives raise or lower the signal
In short: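 Compounds were applied to HepG2 cells for 24 hours across 0.39–200 uM in duplicate, with final DMSO at 0.5% v/v. Fixed, permeabilized cells were labeled for alpha-tubulin and nuclei, and tubulin fluorescence was quantified by imaging, fitted bidirectionally against DMSO.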

[6] = APR_HepG2_MitoticArrest_24hr: Apredica 24-hour HepG2 Assay for Mitotic Arrest (AID 2282910); details: high-content imaging, actives raise or lower the signal
In short: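 High-content imaging of fixed HepG2 cells labeled with Hoechst 33342 and anti-phospho-histone H3, after 24 h treatment. Ten concentrations 0.39 to 200 uM in duplicate, final DMSO 0.5%; changes fitted both directions relative to DMSO.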

[7] = APR_HepG2_MitoMembPot_24hr: Apredica 24-hour HepG2 Assay for Mitochondrial Membrane Potential (AID 2282911); details: imaging, actives raise or lower the signal
In short: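 Mitochondrial membrane potential imaged via MitoTracker Red CMXRos (250 nM, 30 min pre-fixation) in fixed HepG2 cells with Hoechst nuclear identification. Ten concentrations 0.39–200 uM, 24 h treatment, 0.5% DMSO; CCCP as positive control.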

[8] = APR_HepG2_MitoMass_24hr: Apredica 24-hour HepG2 Assay for Mitochondrial Mass (AID 2282912); details: high-content imaging, actives raise or lower the signal
In short: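 After 24 hr of treatment at 0.39 to 200 uM, HepG2 cells take up 250 nM MitoTracker Red CMXRos for 30 min and are then fixed with 3.7% formaldehyde. Per-well images are quantified, and any change in either direction is scored against solvent.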

[9] = APR_HepG2_CellCycleArrest_72hr: Apredica 72-hour HepG2 Assay for Cell Cycle Arrest (AID 2282914); details: high-content imaging, actives raise or lower the signal
In short: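 Read-out: nuclear DNA content from Hoechst 33342 high-content imaging (20x, six fields/well) after 3.7% formaldehyde fixation, fitted bidirectionally against DMSO. Treatment was 72 h in HepG2, ten concentrations 0.39–200 uM, duplicate, 0.5% DMSO.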

[10] = APR_HepG2_CellLoss_72hr: Apredica 72-hour HepG2 Assay for Cell Loss (AID 2282915); details: high-content imaging
In short: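 Cell number comes from Hoechst 33342-labelled nuclei, imaged at 20x after 3.7% formaldehyde fixation. Dosing was 0.39–200 uM, ten concentrations in duplicate, 0.5% DMSO final, for 72 h. Bidirectional fit relative to DMSO baseline.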

Measured: AC50

CC(=O)c1ccccc1
inactive: [1] | [2] | [3] | [4] | [5] | [6] | [7] | [8] | [9] | [10]

NNC(=O)c1ccncc1
inactive: [1] | [2] | [3] | [4] | [5] | [6] | [7] | [8] | [9] | [10]

CC(C)C(=O)Nc1ccc([N+](=O)[O-])c(C(F)(F)F)c1
inactive: [3] | [5] | [7]
active: [1] 80.5 µM | [2] 71 µM | [4] 44.4 µM | [6] 62.8 µM | [8] 92.2 µM | [9] 34.9 µM | [10] 58.8 µM

NC(=O)N1c2ccccc2C=Cc2ccccc21
inactive: [2] | [3] | [4] | [5] | [6] | [7] | [8] | [9] | [10]
active: [1] 69.5 µM

C[C@@H](Oc1ccc(CNC(=O)c2cccnc2Oc2ccc3c(c2)OCO3)c(F)c1)C(=O)O
inactive: [1] | [2] | [3] | [4] | [5] | [6] | [8] | [9] | [10]
active: [7] 0.0391 µM

Cn1cc[nH]c1=S
inactive: [1] | [2] | [3] | [4] | [5] | [6] | [7] | [8] | [9] | [10]

COS(C)(=O)=O
inactive: [1] | [2] | [3] | [4] | [5] | [6] | [7] | [8] | [9] | [10]

Cc1ncc([C@@H](CCCCCCc2ccc3c(n2)NCCC3)CC(=O)O)cn1
active: [6] 0.0392 µM | [8] 0.18 µM | [10] 0.944 µM
inactive: [1] | [2] | [3] | [4] | [5] | [7] | [9]

CNC(C)=O
inactive: [1] | [2] | [3] | [4] | [5] | [6] | [7] | [8] | [9] | [10]

CCCC(CCC)C(=O)O
inactive: [1] | [2] | [3] | [4] | [5] | [6] | [7] | [8] | [9] | [10]

O=C(O)[C@H](O)[C@@H](O)C(=O)O
inactive: [1] | [2] | [3] | [4] | [5] | [6] | [7] | [8] | [9] | [10]

O=C(O)c1cccc(C(=O)O)c1
inactive: [1] | [2] | [3] | [4] | [5] | [6] | [7] | [8] | [9] | [10]

CCCCCOC(C)=O
inactive: [1] | [2] | [3] | [4] | [5] | [6] | [7] | [8] | [9] | [10]
